# Test results reported in PubChem BioAssay (Tox21).
# Results filed as inconclusive are left out. Where a call stands in place of a potency, no number is given. Values without a mark were called inactive. Active and inactive are the calls of the source. The call rests on the fitted dose curve; in most records, active means well fitted curve in the direction sought with a large enough effect in the repeat runs; inconclusive means weak or mixed curves; inactive means no such curve, though single readings can be large; an effect the other way counts as inactive or inconclusive.
# Experiments:
# [1] = target: Cytochrome P450 2C19 (Homo sapiens) (UniProt P33261); test: Cytochrome P450 Family 2 Subfamily C Member 19 (CYP2C19) small molecule antagonists: luciferase reporter qHTS assay (AID 1671197); conditions: P450-Glo CYP2C19 enzyme, luciferin luminescence, 1 h; series mostly up to 115 µM; further: nearly all actives have a fitted effect of over 65% in size
# How it was run: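 Relative luminescence units recorded 20 min after the detection reagent stopped a 1 h, 37C CYP2C19 reaction on proluciferin substrate, which was started by NADPH regeneration following 10 min room-temperature compound preincubation; ketoconazole positive control.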
# [2] = target: Cytochrome P450 1A2 (Homo sapiens) (UniProt P05177); test: Cytochrome P450 Family 1 Subfamily A Member 2 (CYP1A2) small molecule antagonists: luciferase reporter qHTS assay (AID 1671199); conditions: P450-Glo CYP1A2 enzyme, luciferin luminescence, 1 h; series mostly up to 53 µM; further: nearly all actives have a fitted effect of over 50% in size
# How it was run: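 Steps: enzyme-substrate mix dispensed; test compounds and furafylline control pinned in; 10 min room temperature; NADPH regeneration solution added, 1 h; reaction stopped with luciferin detection reagent; luminescence read after 20 min.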
# [3] = target: Voltage-gated inwardly rectifying potassium channel KCNH2 (Homo sapiens) (UniProt Q12809); test: Human Ether-a-go-go-Related Gene (hERG) channel small molecule antagonists: fluorescence cell-based qHTS assay (AID 1671200); conditions: hERG-U2OS cells, FluxOR thallium flux fluorescence; series mostly up to 76.8 µM; further: nearly all actives have a fitted effect of over 50% in size;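 on activity change, negative = inhibition: hERG-expressing U2OS cells given a thallium stimulus after FluxOR II dye loading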
# How it was run: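 Cell line hERG-U2OS; dye FluxOR II, 1 h RT dark; Tl+ stimulus; ex 480/em 540 nm, read each second for 2 min.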
# [4] = target: Cytochrome P450 3A4 (Homo sapiens) (UniProt P08684); test: Cytochrome P450 Family 3 Subfamily A Member 4 (CYP3A4) small molecule antagonists: luciferase reporter qHTS assay (AID 1671201); conditions: P450-Glo CYP3A4 enzyme, luciferin luminescence, 1 h; series mostly up to 115 µM; further: nearly all actives have a fitted effect of over 50% in size
# How it was run: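 Room-temperature assay throughout: 10 min compound–enzyme/substrate preincubation, 1 h reaction after NADPH regeneration solution, 20 min detection. Luciferin formed from proluciferin substrate is quantified by luminescence.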
# [5] = target: Cytochrome P450 2C9 (Homo sapiens) (UniProt P11712); test: Cytochrome P450 Family 2 Subfamily C Member 9 (CYP2C9) small molecule antagonists: luciferase reporter qHTS assay (AID 1671198); conditions: P450-Glo CYP2C9 enzyme assay, luciferin luminescence; series mostly up to 53 µM; further: nearly all actives have a fitted effect of over 50% in size
# How it was run: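 CYP2C9 activity was measured with a P450-Glo proluciferin substrate. Enzyme–substrate mix was held with compound for 10 min at room temperature, then NADPH regeneration solution was added for 1 h at 37C. Luciferin product was read as luminescence.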
# Potency means the concentration at half of the fitted maximal effect.
# Sequence of Cytochrome P450 2C9 (Homo sapiens) (P11712 whole entry, looked up): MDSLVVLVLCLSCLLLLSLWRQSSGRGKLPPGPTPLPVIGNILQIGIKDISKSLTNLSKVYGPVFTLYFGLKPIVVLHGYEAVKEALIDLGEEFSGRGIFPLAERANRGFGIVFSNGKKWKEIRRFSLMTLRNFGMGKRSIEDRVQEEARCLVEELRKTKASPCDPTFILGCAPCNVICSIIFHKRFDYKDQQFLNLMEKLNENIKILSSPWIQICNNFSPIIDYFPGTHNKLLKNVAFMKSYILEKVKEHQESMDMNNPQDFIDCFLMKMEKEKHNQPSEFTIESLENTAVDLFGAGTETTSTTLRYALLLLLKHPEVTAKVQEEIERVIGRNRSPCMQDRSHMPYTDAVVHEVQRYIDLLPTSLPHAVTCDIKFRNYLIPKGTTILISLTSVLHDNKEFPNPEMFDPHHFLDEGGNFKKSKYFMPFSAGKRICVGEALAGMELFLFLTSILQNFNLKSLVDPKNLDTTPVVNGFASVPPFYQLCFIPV
# Sequence of Cytochrome P450 1A2 (Homo sapiens) (P05177 whole entry, looked up): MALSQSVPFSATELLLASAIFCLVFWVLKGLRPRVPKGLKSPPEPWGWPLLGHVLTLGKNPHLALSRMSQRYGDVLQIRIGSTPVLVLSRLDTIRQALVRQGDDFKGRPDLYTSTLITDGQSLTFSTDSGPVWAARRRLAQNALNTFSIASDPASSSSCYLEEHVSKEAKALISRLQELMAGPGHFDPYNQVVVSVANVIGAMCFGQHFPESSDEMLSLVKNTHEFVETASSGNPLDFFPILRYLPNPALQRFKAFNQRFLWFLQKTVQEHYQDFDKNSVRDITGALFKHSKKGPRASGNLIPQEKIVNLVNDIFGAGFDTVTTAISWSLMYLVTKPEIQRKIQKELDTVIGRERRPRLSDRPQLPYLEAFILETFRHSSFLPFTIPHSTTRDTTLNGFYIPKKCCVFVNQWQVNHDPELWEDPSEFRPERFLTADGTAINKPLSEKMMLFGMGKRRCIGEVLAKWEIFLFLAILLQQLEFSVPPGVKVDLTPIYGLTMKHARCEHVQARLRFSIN
# Sequence of Cytochrome P450 2C19 (Homo sapiens) (P33261 whole entry, looked up): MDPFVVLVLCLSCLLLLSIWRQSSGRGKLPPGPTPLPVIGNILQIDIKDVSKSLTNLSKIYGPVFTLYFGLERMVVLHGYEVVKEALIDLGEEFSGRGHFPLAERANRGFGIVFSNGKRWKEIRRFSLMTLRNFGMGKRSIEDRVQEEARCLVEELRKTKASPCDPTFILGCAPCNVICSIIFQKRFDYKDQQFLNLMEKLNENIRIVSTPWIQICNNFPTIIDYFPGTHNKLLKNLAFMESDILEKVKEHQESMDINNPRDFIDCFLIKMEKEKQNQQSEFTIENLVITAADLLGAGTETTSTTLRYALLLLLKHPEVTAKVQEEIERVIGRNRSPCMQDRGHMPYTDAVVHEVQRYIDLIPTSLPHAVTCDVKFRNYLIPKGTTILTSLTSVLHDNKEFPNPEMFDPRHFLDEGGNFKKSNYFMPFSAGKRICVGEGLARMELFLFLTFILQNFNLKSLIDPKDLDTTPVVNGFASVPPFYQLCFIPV
# Sequence of Voltage-gated inwardly rectifying potassium channel KCNH2 (Homo sapiens) (Q12809 whole entry, looked up): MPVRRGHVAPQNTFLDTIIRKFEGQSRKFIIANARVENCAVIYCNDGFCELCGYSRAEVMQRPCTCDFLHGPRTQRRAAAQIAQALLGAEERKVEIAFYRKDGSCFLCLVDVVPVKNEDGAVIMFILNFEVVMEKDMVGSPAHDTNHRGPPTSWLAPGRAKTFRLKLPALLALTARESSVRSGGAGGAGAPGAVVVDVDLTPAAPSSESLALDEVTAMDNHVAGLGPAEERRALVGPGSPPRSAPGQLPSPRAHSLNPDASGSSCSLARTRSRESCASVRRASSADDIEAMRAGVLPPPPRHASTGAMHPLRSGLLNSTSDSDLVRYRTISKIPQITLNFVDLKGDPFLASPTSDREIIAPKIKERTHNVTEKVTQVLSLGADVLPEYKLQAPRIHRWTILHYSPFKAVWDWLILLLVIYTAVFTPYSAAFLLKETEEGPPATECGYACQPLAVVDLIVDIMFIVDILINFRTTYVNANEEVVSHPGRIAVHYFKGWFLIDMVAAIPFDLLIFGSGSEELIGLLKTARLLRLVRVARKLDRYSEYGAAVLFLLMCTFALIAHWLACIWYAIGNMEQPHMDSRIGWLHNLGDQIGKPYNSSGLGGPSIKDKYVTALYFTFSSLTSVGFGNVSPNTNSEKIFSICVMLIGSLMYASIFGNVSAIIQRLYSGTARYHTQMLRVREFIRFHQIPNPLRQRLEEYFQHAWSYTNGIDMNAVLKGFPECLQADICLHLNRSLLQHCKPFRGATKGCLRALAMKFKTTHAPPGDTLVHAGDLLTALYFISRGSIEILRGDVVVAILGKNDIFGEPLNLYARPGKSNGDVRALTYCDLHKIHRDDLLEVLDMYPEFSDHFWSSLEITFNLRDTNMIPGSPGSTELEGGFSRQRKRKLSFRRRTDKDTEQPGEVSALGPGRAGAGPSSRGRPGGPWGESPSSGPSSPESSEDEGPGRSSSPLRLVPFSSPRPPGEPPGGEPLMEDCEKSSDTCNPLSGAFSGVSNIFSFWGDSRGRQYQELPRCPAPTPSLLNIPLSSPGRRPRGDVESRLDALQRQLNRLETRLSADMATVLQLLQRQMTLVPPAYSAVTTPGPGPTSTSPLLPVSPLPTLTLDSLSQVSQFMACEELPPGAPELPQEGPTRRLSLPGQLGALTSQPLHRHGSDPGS
# Sequence of Cytochrome P450 3A4 (Homo sapiens) (P08684 whole entry, looked up): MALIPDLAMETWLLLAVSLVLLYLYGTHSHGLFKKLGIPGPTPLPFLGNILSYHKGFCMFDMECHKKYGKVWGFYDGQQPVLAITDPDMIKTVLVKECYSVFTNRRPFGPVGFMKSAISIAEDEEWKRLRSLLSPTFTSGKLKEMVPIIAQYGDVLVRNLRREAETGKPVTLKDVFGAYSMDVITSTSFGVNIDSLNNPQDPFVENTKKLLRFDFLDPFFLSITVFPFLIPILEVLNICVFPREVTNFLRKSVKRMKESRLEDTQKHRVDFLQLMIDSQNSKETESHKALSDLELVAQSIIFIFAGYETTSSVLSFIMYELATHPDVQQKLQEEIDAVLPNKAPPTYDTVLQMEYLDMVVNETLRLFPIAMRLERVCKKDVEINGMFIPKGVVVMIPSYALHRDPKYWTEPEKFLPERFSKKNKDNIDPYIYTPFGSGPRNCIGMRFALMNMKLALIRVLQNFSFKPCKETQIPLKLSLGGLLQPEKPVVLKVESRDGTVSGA
Compound,Potency [1],Potency [2],Potency [3],Potency [4],Potency [5],"activity change, negative = inhibition [3]","activity change, negative = inhibition [4]"
CC/C=C\CCOC(=O)C(C)C,inactive,inactive,inactive,–,–,–,–
CN1CCN(C2=Nc3ccccc3Oc3ccc(Cl)cc32)CC1,8.71 µM (active),inactive,16.9 µM (active),–,–,–,–
Cc1ccc(C)c(N)c1,7.11 µM (active),35.6 µM (active),inactive,3.56 µM (active),–,–,–
CC(C)(CO)[C@@H](O)C(=O)NCCC(=O)O,inactive,–,–,inactive,–,–,–
O=C(O)c1cccc(Cl)c1Cl,inactive,–,inactive,inactive,inactive,–,–
N#Cc1ccc(C(c2ccc(C#N)cc2)n2cncn2)cc1,13.3 µM (active),–,inactive,–,–,–,–
Oc1ccccc1C=NCc1ccccc1,–,inactive,inactive,–,inactive,–,–
Cc1nnc(SCC2=C(C(=O)O)N3C(=O)[C@@H](NC(=O)Cn4cnnn4)[C@H]3SC2)s1,inactive,–,inactive,inactive,–,–,–
CC1(C)O[C@@H]2C[C@H]3[C@@H]4CCC5=CC(=O)CC[C@]5(C)[C@@]4(F)[C@@H](O)C[C@]3(C)[C@]2(C(=O)CCl)O1,–,inactive,inactive,–,15.5 µM (active),–,–
CC(C)(C)c1cccc(O)c1,inactive,–,inactive,inactive,–,–,–
CCc1nnc(NS(=O)(=O)c2ccc(N)cc2)s1,inactive,inactive,inactive,–,–,–,–
CCCC(CCC)(C(=O)OCC)C(=O)OCC,inactive,–,inactive,inactive,–,–,–
Nc1cccc(S(=O)(=O)O)c1,inactive,inactive,inactive,inactive,–,–,–
CCCCNc1ccc(C(=O)OCCN(CC)CC)cc1,inactive,–,–,inactive,–,–,–
NC/C=C/C(=O)O,–,inactive,inactive,inactive,inactive,–,–
C/C(=N\O)[C@@H](C)NCC(C)(C)CN[C@H](C)/C(C)=N/O,–,inactive,inactive,–,inactive,–,–
CN1C(=O)CC(c2ccccc2)C1=O (stereo unspecified),inactive,inactive,inactive,–,–,–,–
CCOC(=O)C1CC(=O)C(=C(O)C2CC2)C(=O)C1 (stereo unspecified),71 µM (active),inactive,inactive,inactive,–,–,–
CC(C)C(=O)OCC(C)(C)C(O)C(C)C (stereo unspecified),inactive,–,inactive,inactive,inactive,–,–
CO[C@@]1(NC(=O)CSCC#N)C(=O)N2C(C(=O)O)=C(CSc3nnnn3C)CS[C@@H]21,inactive,24.5 µM (active),inactive,inactive,–,–,–
CCN(CC)CC1CCCCN1CC(=O)N1c2ccccc2C(=O)Nc2cccnc21 (stereo unspecified),inactive,inactive,–,6.92 µM (active),–,–,–
C[C@]12CCC(=O)C=C1CC[C@@H]1[C@@H]2CC[C@@]2(C)[C@H]1CC[C@]2(O)C(=O)CO,8.71 µM (active),inactive,inactive,inactive,–,–,–
CCCCC(=O)O[C@]1(C(=O)CO)[C@H](C)C[C@H]2[C@@H]3CCC4=CC(=O)C=C[C@]4(C)[C@@]3(F)[C@@H](O)C[C@@]21C,–,inactive,inactive,–,17.4 µM (active),–,–

Compound,Potency [1],Potency [2],Potency [3],Potency [4],Potency [5],"activity change, negative = inhibition [3]","activity change, negative = inhibition [4]"
CCOC(=O)[C@H](CCc1ccccc1)N[C@@H](C)C(=O)N1Cc2cc(OC)c(OC)cc2C[C@H]1C(=O)O,–,inactive,inactive,–,15.5 µM (active),–,–
CS(=O)(=O)c1ccc([C@@H](O)[C@@H](CF)NC(=O)C(Cl)Cl)cc1,21.9 µM (active),inactive,inactive,inactive,–,–,–
CCOC(=O)CS,82 µM (active),65.1 µM (active),inactive,inactive,–,–,–
CCC1(C)NC(=O)NC1=O (stereo unspecified),inactive,–,inactive,inactive,–,–,–
O=Cc1ccc(O)c(O)c1O,inactive,inactive,inactive,inactive,–,–,–
ICCc1ccccc1,78 µM (active),–,inactive,inactive,–,–,–
NCCCN1CCN(CCCN)CC1,inactive,–,inactive,inactive,inactive,–,–
CCCOCCC,inactive,inactive,inactive,inactive,–,–,–
CCCCN1C[C@H](O)[C@@H](O)[C@H](O)[C@H]1CO,–,inactive,inactive,inactive,inactive,–,–
COc1ccc2nc(NC(=O)Nc3ccccc3)sc2c1,–,12.3 µM (active),inactive,inactive,15.5 µM (active),–,–
CCCCNCCCC,–,inactive,inactive,inactive,inactive,–,–
CCOC(=O)NCCC[Si](OCC)(OCC)OCC,–,inactive,inactive,39.9 µM (active),inactive,–,–
Cc1cccc(C)c1NC(=O)CN1CCCCCC1,–,inactive,inactive,inactive,inactive,–,–
COc1ccc(S(=O)(=O)Nc2nnc(CC(C)C)s2)cc1,–,inactive,inactive,inactive,9.77 µM (active),–,–
CCCN(CCC)C(=O)C(CCC(=O)O)NC(=O)c1ccccc1 (stereo unspecified),–,inactive,inactive,inactive,inactive,–,–
Cc1nc(N)nc(N)c1-c1ccc(Cl)c(Cl)c1,–,inactive,–,inactive,inactive,–,–
Cc1c(N)cccc1N,–,23 µM (active),inactive,6.47 µM (active),64.7 µM (active),–,–
CCN(CC)CCOc1ccc(Cc2ccccc2)cc1,–,inactive,7.56 µM (active),inactive,inactive,–,–
COC(=O)c1ccc2cc(C(=O)OC)ccc2c1,–,2.58 µM (active),–,–,inactive,9.84% [at 15.8 µM],16.2% [at 23.6 µM]
OC[C@H]1O[C@@H](O[C@H]2[C@H](O)[C@@H](O)[C@H](O)O[C@@H]2CO)[C@H](O)[C@@H](O)[C@H]1O,–,inactive,inactive,inactive,inactive,–,–
CCCc1c2oc(C(=O)O)cc(=O)c2cc2c(=O)cc(C(=O)O)n(CC)c12,–,inactive,inactive,inactive,inactive,–,–
O=C(Cl)c1cccc([N+](=O)[O-])c1,–,34.6 µM (active),inactive,inactive,inactive,–,–
O=c1[nH]cnc2c1ncn2[C@@H]1O[C@H](CO)[C@@H](O)[C@H]1O,–,inactive,inactive,inactive,inactive,–,–

Compound,Potency [1],Potency [2],Potency [3],Potency [4],Potency [5],"activity change, negative = inhibition [3]","activity change, negative = inhibition [4]"
CCCCCCOc1ccc(N)cc1,–,3.99 µM (active),inactive,35.6 µM (active),22.4 µM (active),–,–
COC(C)CCO (stereo unspecified),–,inactive,inactive,inactive,inactive,–,–
CCc1cc(Cl)c(OC)c(C(=O)NC[C@@H]2CCCN2CC)c1O,–,12.9 µM (active),6.74 µM (active),inactive,inactive,–,–
O=C(O)c1ccccc1Nc1cc(Cl)ccc1C(=O)O,–,inactive,–,–,inactive,6.42% [at 15.8 µM],34.1% [at 23.6 µM]
COc1cc(N)c(Cl)cc1C(=O)NC1CCN(Cc2ccccc2)CC1,–,inactive,16.9 µM (active),1.55 µM (active),inactive,–,–
CCN[C@H]1CN(CCCOC)S(=O)(=O)c2sc(S(N)(=O)=O)cc21,–,inactive,inactive,inactive,inactive,–,–
COc1ccc(Nc2ccc(OC)cc2)cc1,–,18.2 µM (active),inactive,18.2 µM (active),16.2 µM (active),–,–
Cc1ncc(CO)c(CN)c1O,–,inactive,inactive,inactive,inactive,–,–
Clc1cccc(-c2cc(Cl)cc(Cl)c2)c1,–,21.7 µM (active),inactive,inactive,38.5 µM (active),–,–
CC(=O)Nc1ccc(C)c(Cl)c1,–,8.94 µM (active),inactive,39.9 µM (active),inactive,–,–
CC(C)=CCCC(C)CCOC=O (stereo unspecified),–,–,inactive,35.6 µM (active),71 µM (active),–,–
C1CSCCS1,–,inactive,inactive,inactive,inactive,–,–
O=C(O)[C@@H]1CSCN1,–,inactive,inactive,inactive,inactive,–,–
CN(C)CCOc1ccccc1Cc1ccccc1,–,–,7.56 µM (active),inactive,inactive,–,–
FC(F)(F)c1ccccc1,–,inactive,inactive,inactive,inactive,–,–
Cc1ccc([N+](=O)[O-])c(N)c1,–,24.6 µM (active),inactive,inactive,inactive,–,–
COc1ccccc1OCC(O)COC(N)=O (stereo unspecified),–,inactive,inactive,inactive,inactive,–,–
CCN(CCCc1ccccc1)CCCc1ccccc1,–,7.23 µM (active),–,inactive,inactive,–,–
Cc1cc(S(=O)(=O)O)c(N)cc1Cl,–,inactive,inactive,inactive,28.6 µM (active),–,–
Cc1nc(-c2ccccn2)ncc1C(=O)Nn1cc(C)c2cc(F)ccc21,–,31.7 µM (active),inactive,7.96 µM (active),1.59 µM (active),–,–
O=c1[nH]c(=O)n([C@H]2C[C@H](O)[C@@H](CO)O2)cc1C(F)(F)F,–,inactive,inactive,inactive,inactive,–,–
CCCCCCC,–,inactive,inactive,inactive,inactive,–,–
C=C(C)C(=O)OCCOP(=O)(O)O,–,inactive,inactive,inactive,inactive,–,–
